From PubChem BioAssay (Tox21)
Results filed as inconclusive are left out. Calls of active or inactive are those of the source. Unless noted, calls follow the shape of the dose curve; as a rule, active = well fitted curve in the direction sought with a large enough effect in the repeat runs; inconclusive = weak or mixed curves; inactive = no such curve, though single readings can be large; an effect the other way counts as inactive or inconclusive.

Key:
[1] = qHTS assay to identify small molecule antagonists of the thyroid receptor (TR) signaling pathway - cell viability counter screen (AID 743064); also: nearly all actives have a fitted effect of over 50% in size
How it was run: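 GH3.TRE-Luc rat pituitary cells dosed after 4 hr plating, co-stimulated with T3 at 1 nM final, incubated 23.5 h at 37 C. Viability measured in the same wells by CellTiter-Fluor fluorescence after 30 min further at 37 C.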

[2] = qHTS assay to identify small molecule antagonists of the thyroid receptor (TR) signaling pathway (AID 743065); also: nearly all actives have a fitted effect of over 55% in size
How it was run: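 GH3.TRE-Luc rat pituitary cells carrying two TR response elements driving luciferase were plated for 4 h, given compound plus 1 nM T3 (final), and incubated 23.5 h at 37 C. ONE-Glo luminescence measured reporter inhibition; CellTiter-Fluor fluorescence tracked cytotoxicity.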

[3] = tested on: thyroid hormone receptor (rat, GH3 cells); experiment: qHTS assay to identify small molecule agonists of the thyroid receptor (TR) signaling pathway (AID 743066; calls by dose curve)
[4] = molecular target: Estrogen receptor (Homo sapiens) (UniProt P03372); experiment: qHTS assay to identify small molecule antagonists of the estrogen receptor alpha (ER-alpha) signaling pathway (AID 743069; active = well fitted curve in the direction sought with a large enough effect in the signal ratio in the repeat runs, not every such curve was filed as active; the % refers to the signal ratio)
How it was run: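 HEK293 cells stably carrying an ER-alpha-UAS-bla beta-lactamase reporter were pre-cultured overnight in 2% charcoal-stripped FBS medium. Test compounds in DMSO were added together with 17beta-estradiol for 18 hr at 37C. Read-out was fluorescence after 2 hr with LiveBLAzer B/G FRET substrate at room temperature.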

[5] = qHTS assay to identify small molecule antagonists of the estrogen receptor alpha (ER-alpha) signaling pathway - cell viability counter screen (AID 743074; calls by dose curve; also: nearly all actives have a fitted effect of over 45% in size)
[6] = molecular target: Estrogen receptor (Homo sapiens) (UniProt P03372); experiment: qHTS assay to identify small molecule agonists of the estrogen receptor alpha (ER-alpha) signaling pathway (AID 743075; calls by dose curve)
[7] = molecular target: Estrogen receptor (Homo sapiens) (UniProt P03372); experiment: qHTS assay to identify small molecule agonists of the estrogen receptor alpha (ER-alpha) signaling pathway using the BG1 cell line (AID 743079); details: BG1Luc4E2 cells, ERE-luciferase agonist, 22 h; for activation: at 70.3 µM (top of the series); also: potency is read from the fitted curve at half-maximal effect; as to all read-outs here: nearly all actives have a fitted effect of over 20% in size
[8] = qHTS assay to identify small molecule antagonists of the estrogen receptor alpha (ER-alpha) signaling pathway using the BG1 cell line (AID 743080; calls by dose curve; also: nearly all actives have a fitted effect of over 25% in size)
How it was run: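 Antagonist mode: compounds in DMSO were pinned onto BG1-Luc-4E2 cells alongside 17beta-estradiol agonist, incubated 21.5 h, and ERE-driven luciferase measured with ONE-Glo. Cytotoxicity was multiplexed using CellTiter-Fluor fluorescence.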

[9] = qHTS assay to identify small molecule antagonists of the estrogen receptor alpha (ER-alpha) signaling pathway using the BG1 cell line - cell viability counter screen (AID 743081);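 also: compound given together with 17beta-estradiol as the ER stimulus; nearly all actives have a fitted effect of over 45% in size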
Aromatase (Homo sapiens) = Aromatase (Homo sapiens) (UniProt P11511); experiment: qHTS assay to identify aromatase inhibitors (AID 743083); also: nearly all actives have a fitted effect of over 55% in size
[10] = qHTS assay to identify aromatase inhibitors - cell viability counter screen (AID 743084);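 also: cells stimulated with testosterone during compound exposure; nearly all actives have a fitted effect of over 55% in size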
[11] = qHTS assay to identify small molecule that activate the aryl hydrocarbon receptor (AhR) signaling pathway - cell viability counter screen (AID 743086);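 also: HepG2 liver cells carrying the AhR DRE luciferase reporter; nearly all actives have a fitted effect of over 45% in size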
How it was run: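 HepG2-AhR-luc (HG2L7.5c1) cells, 4000/well, were preincubated 5 h at 37C, exposed to compound in qHTS format for 24 hr at 37C, then given CellTiter-Fluor for 30 min; viability was read as fluorescence in the reporter wells.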

[12] = molecular target: Peroxisome proliferator-activated receptor gamma (Homo sapiens) (UniProt P37231); experiment: qHTS assay to identify small molecule agonists of the peroxisome proliferator-activated receptor gamma (PPARg) signaling pathway (AID 743094; active = well fitted activation curve with a large enough effect in the signal ratio in the repeat runs, not every such curve was filed as active; the % refers to the signal ratio)
How it was run: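 Compounds dissolved in DMSO were added to PPARg UAS-bla HEK293H cells for 17 h at 37C, and reporter expression was quantified by fluorescence intensity after 1 h with LiveBLAzer B/G FRET substrate.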

[13] = molecular target: Peroxisome proliferator-activated receptor gamma (Homo sapiens) (UniProt P37231); experiment: qHTS assay to identify small molecule antagonists of the peroxisome proliferator-activated receptor gamma (PPARg) signaling pathway (AID 743191; calls by dose curve; also: nearly all actives have a fitted effect of over 30% in size)
How it was run: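 GeneBLAzer PPARg UAS-bla HEK293H cells carrying a UAS-driven beta-lactamase reporter were plated at 3000 cells/well, preincubated 5 h at 37C, then given compound for 17 h at 37C; LiveBLAzer B/G FRET substrate was read after 1 h at room temperature.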

[14] = qHTS assay to identify small molecule antagonists of the peroxisome proliferator-activated receptor gamma (PPARg) signaling pathway - cell viability counter screen (AID 743194); details: Potency: co-treated with 50 nM rosiglitazone; also: nearly all actives have a fitted effect of over 55% in size
How it was run: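 PPARg-UAS-bla HEK293H cells were plated, rested 5 h at 37 C, then treated with compounds plus rosiglitazone (50 nM final) for 17 h at 37 C; viability was then read by CellTiter-Glo luminescence after 30 min at room temperature.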

[15] = qHTS assay for small molecule agonists of the antioxidant response element (ARE) signaling pathway (AID 743202; active = well fitted activation curve with a large enough effect in the signal ratio in the repeat runs, not every such curve was filed as active; the % refers to the signal ratio)
How it was run: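 Read-out: LiveBLAzer B/G FRET substrate fluorescence after 2 h at room temperature, following 16 h compound treatment at 37 C of HepG2 cells carrying an ARE-driven beta-lactamase reporter.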

[16] = qHTS assay for small molecule agonists of the antioxidant response element (ARE) signaling pathway - cell viability counter screen (AID 743203; calls by dose curve; also: nearly all actives have a fitted effect of over 55% in size)
How it was run: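 Following 16 hrs of compound treatment at 37C, HepG2 cells with an ARE-controlled beta-lactamase gene were lysed with CellTiter-Glo. Luminescence was read after 30 min at room temperature.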

[17] = qHTS assay for small molecule activators of the heat shock response signaling pathway (AID 743210; active = well fitted activation curve with a large enough effect in the signal ratio in the repeat runs, with a control signal flat, not every such curve was filed as active; the % refers to the signal ratio)
How it was run: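 HSE-bla HeLa cells (beta-lactamase reporter under heat shock response elements) were exposed to compounds for 5 h at 37 C, then loaded with LiveBLAzer B/G FRET substrate for 2.5 h at room temperature before fluorescence reading.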

[18] = molecular target: Aryl hydrocarbon receptor (Homo sapiens) (UniProt P35869); experiment: qHTS assay to identify small molecule that activate the aryl hydrocarbon receptor (AhR) signaling pathway (AID 743085); also: nearly all actives have a fitted effect of over 15% in size; also: potency is read from the fitted curve at half-maximal effect;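 as to activation: HG2L7.5c1 human HepG2 liver cells with stably integrated DRE-driven firefly reporter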
How it was run: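 HepG2 cells stably carrying a 20-DRE firefly luciferase reporter (HG2L7.5c1) treated with compound for 24 hr at 37C. Luciferase read by ONE-Glo luminescence, with CellTiter-Fluor viability read first.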

[19] = qHTS assay for small molecule activators of the heat shock response signaling pathway - cell viability counter screen (AID 743209); also: nearly all actives have a fitted effect of over 50% in size
How it was run: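 Readout: CellTiter-Glo luminescence, 30 min at room temperature. System: HSE-bla HeLa cells, 1500/well, plated overnight. Treatment: compounds in DMSO, 5 h at 37 C.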
% is scaled to controls: 0 for no effect and ±100 for the full control effect.

Sequence of Peroxisome proliferator-activated receptor gamma (Homo sapiens) (P37231 whole entry, looked up): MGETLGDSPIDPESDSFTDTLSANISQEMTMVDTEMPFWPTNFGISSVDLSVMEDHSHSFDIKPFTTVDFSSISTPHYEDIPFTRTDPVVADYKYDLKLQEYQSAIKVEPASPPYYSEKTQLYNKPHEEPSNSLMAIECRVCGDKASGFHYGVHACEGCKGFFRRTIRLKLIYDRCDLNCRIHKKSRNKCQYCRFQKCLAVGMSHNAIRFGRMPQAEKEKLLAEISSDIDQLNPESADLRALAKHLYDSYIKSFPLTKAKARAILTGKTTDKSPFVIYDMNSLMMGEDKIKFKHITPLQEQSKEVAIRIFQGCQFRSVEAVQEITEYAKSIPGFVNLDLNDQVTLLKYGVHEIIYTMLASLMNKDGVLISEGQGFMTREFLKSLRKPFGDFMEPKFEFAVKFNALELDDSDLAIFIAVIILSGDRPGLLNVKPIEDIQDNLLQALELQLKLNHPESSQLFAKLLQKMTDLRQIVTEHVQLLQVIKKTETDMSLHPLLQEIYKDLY
Sequence of Aromatase (Homo sapiens) (P11511 whole entry, looked up): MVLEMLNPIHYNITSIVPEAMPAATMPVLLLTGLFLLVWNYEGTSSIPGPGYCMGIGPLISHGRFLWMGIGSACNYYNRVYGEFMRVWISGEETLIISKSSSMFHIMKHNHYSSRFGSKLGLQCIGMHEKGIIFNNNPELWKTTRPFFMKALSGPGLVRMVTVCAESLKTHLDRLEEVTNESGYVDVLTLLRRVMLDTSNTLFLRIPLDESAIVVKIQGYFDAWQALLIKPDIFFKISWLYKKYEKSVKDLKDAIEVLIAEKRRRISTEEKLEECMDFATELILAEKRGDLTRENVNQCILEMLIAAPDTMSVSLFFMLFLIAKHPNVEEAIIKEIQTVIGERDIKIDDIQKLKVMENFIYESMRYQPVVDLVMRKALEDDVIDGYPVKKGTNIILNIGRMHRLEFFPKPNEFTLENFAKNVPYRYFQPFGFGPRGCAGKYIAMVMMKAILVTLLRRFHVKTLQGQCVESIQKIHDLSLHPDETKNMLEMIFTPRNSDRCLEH
Sequence of Estrogen receptor (Homo sapiens) (P03372 whole entry, looked up): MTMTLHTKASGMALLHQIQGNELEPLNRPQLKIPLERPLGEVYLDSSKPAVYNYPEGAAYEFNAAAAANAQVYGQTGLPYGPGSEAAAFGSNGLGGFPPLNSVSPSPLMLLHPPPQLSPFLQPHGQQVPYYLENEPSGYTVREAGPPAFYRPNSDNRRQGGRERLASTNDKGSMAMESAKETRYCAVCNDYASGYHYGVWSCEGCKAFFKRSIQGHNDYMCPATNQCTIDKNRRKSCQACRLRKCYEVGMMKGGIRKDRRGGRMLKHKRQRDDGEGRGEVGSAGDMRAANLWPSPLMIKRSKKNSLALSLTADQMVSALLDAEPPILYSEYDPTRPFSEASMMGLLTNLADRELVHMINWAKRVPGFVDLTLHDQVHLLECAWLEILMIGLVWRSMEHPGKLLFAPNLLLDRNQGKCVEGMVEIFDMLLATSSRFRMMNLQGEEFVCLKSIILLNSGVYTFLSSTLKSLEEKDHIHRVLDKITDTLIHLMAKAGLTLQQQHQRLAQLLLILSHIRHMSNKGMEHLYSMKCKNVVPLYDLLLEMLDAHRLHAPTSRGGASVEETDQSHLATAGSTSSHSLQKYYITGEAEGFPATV
Sequence of Aryl hydrocarbon receptor (Homo sapiens) (P35869 whole entry, looked up): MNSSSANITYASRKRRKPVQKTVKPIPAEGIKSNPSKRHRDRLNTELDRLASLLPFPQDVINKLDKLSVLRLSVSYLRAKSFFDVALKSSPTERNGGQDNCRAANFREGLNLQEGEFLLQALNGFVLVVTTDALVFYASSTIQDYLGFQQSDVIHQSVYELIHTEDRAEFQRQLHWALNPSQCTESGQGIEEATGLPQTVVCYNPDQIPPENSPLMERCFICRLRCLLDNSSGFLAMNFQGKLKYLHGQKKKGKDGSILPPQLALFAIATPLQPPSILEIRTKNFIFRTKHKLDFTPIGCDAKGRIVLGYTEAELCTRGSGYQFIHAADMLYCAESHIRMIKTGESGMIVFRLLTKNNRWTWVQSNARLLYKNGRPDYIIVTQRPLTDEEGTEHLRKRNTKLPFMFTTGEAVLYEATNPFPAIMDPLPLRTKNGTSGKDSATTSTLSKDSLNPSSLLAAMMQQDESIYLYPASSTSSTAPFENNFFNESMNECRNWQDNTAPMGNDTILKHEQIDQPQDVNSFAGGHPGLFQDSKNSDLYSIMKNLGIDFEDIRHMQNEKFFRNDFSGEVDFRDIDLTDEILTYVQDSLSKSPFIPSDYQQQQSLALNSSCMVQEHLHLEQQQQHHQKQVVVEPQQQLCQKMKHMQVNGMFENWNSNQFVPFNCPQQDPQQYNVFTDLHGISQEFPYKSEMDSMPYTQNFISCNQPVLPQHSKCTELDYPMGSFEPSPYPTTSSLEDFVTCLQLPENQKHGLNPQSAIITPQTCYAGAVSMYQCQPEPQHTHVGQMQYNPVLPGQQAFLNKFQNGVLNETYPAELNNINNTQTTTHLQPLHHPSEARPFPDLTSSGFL

CCOP(=O)(N=C1SCCS1)OCC
inactive: Potency [1] | Potency [2] | Potency [3] | Potency [4] | outcome [5] | Potency [6] | activation [7] -3.11% | Potency [8] | Potency [9] | Potency (Aromatase (Homo sapiens)) | Potency [10] | outcome [11] | outcome [12] | Potency [13] | Potency [14] | Potency [15] | Potency [16] | outcome [17]

CCOP(=S)(OCC)Oc1nc(Cl)n(C(C)C)n1
active: Potency [18] 10.9 µM
inactive: Potency [1] | Potency [2] | Potency [3] | Potency [4] | outcome [5] | Potency [6] | activation [7] 5.59% | Potency [8] | Potency [9] | Potency (Aromatase (Homo sapiens)) | Potency [10] | outcome [11] | outcome [12] | Potency [13] | Potency [14] | Potency [15] | Potency [16] | Potency [19] | outcome [17]

BrCCCCCCBr
inactive: Potency [1] | Potency [2] | Potency [3] | Potency [4] | outcome [5] | Potency [6] | activation [7] -3.68% | Potency [9] | Potency (Aromatase (Homo sapiens)) | Potency [10] | outcome [11] | outcome [12] | Potency [13] | Potency [14] | Potency [16] | Potency [19] | outcome [17]

CCC(=O)c1ccccc1
inactive: Potency [1] | Potency [2] | Potency [3] | Potency [4] | outcome [5] | Potency [6] | activation [7] -1.07% | Potency [8] | Potency [9] | Potency (Aromatase (Homo sapiens)) | Potency [10] | Potency [18] | outcome [11] | outcome [12] | Potency [14] | Potency [15] | Potency [16] | Potency [19] | outcome [17]

CSc1nc(N=[N+]=[N-])nc(NC(C)C)n1
inactive: Potency [1] | Potency [2] | Potency [3] | Potency [4] | outcome [5] | Potency [6] | activation [7] 2.14% | Potency [8] | Potency [9] | Potency (Aromatase (Homo sapiens)) | Potency [10] | Potency [18] | outcome [11] | outcome [12] | Potency [14] | Potency [16] | Potency [19]

c1cc2c(c(N3CCNCC3)c1)OCCO2
inactive: Potency [1] | Potency [2] | Potency [3] | Potency [4] | outcome [5] | Potency [6] | activation [7] 9.1% | Potency [8] | Potency [9] | Potency (Aromatase (Homo sapiens)) | Potency [10] | Potency [18] | outcome [11] | outcome [12] | Potency [13] | Potency [14] | Potency [15] | Potency [19] | outcome [17]

COc1ncc(F)c2nc(S(=O)(=O)Nc3c(F)cccc3F)nn12
inactive: Potency [1] | Potency [2] | Potency [3] | outcome [5] | Potency [6] | activation [7] -3.47% | Potency [8] | Potency [9] | Potency (Aromatase (Homo sapiens)) | Potency [10] | Potency [18] | outcome [11] | Potency [14] | Potency [15] | Potency [16] | Potency [19]

CCOP(=S)(OCC)Oc1ncn(-c2ccccc2)n1
inactive: Potency [1] | Potency [2] | Potency [3] | outcome [5] | Potency [6] | Potency [8] | Potency [9] | Potency (Aromatase (Homo sapiens)) | Potency [10] | outcome [11] | outcome [12] | Potency [13] | Potency [14] | Potency [16] | Potency [19] | outcome [17]
active: Potency [7] 54.5 µM | Potency [18] 24.3 µM
